Assay results taken from PubChem BioAssay (NCI).
Compounds without any hit were thinned out: in the full panel of roughly 79,000, 15% have a hit. Unmarked numbers belong to inactive results. Cut-off read from the data, not from the text of the source: active = growth inhibition above about 70%; inactive = the rest.

Assay: NCI Yeast Anticancer Drug Screen. Data for the wt1 strain (AID 149);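 note: 0% = growth of vehicle-treated wt1 cultures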
Conditions: S. cerevisiae wt1 strain (SPY 50644) growth inhibition; at 1.2 µM; hits give high values
Summary of the method: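 Each compound is tested on wt1 yeast and the loss of growth versus vehicle gives the inhibition value.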
For `S=C(S)NN1CCOCC1`, the growth inhibition was 43%.
With `COc1cc2c3c(cccc3c1)C(=O)N(CCN(C)C)C2=O` the growth inhibition was -6%.
`COC(=O)C1=C(C)NC(C)=C(C(=O)OCCCN2CCC(c3ccccc3)(c3ccccc3)CC2)C1c1cccc([N+](=O)[O-])c1` (stereo not given) gave a growth inhibition of -3%.
Work on `c1ccc2c(c1)Oc1cccc3cccc-2c13` yielded a growth inhibition of -11%.
`CN(C)CCOc1ccc2c(c1)C/C(=C/c1ncc([N+](=O)[O-])n1C)C2=O` showed a growth inhibition of 28%.
`Cc1ccc(CCC2=CCCc3c2ccc2ccccc32)cc1` showed a growth inhibition of -3%.
`CNC(=O)OCc1c(COC(=O)NC)c(-c2ccc(Cl)c(Cl)c2)n2c1CCC2` gave a growth inhibition of -53%.
Work on `Clc1ccccc1C1OC1c1ccccc1Cl` (stereo not given) yielded a growth inhibition of -65%.
`O=[N+]([O-])c1cc(CCl)ccc1CCl` showed a growth inhibition of 2%.
In the case of `O=C1C=CC(=O)c2c(O)c(Nc3ccc(OC(F)(F)F)cc3)c(Cl)c(O)c21`, the growth inhibition is reported as 23%.
With `S=c1[nH]nc(Nc2ccc(Cl)cc2)s1` the growth inhibition was 1%.
In the case of `Cn1ccnc1Oc1ccc(Cl)cc1`, the growth inhibition is reported as 1%.
`BrCc1cccc2ccc3cccc(CBr)c3c12` gave a growth inhibition of -3%.
`O=C1c2ccccc2-c2nc3ccccc3nc21` showed a growth inhibition of -20%.
`CCCCCCCCCCCCCCCCCCNC` showed a growth inhibition of 5%.
`Oc1ccc(NCn2c(=S)sc3ccccc32)cc1` gave a growth inhibition of -24%.
For `O=C1C2CC[C@@H]3C(=O)C(Cl)(Cl)[C@@H]3CCC2C1(Cl)Cl` (stereo not given in full), the growth inhibition was 0%.
For `CC[n+]1ccc2c(C)c3[nH]c4ccc(O)cc4c3c(C)c2c1`, the growth inhibition was -13%.
For `Cc1ccc(-n2cc(-c3ccc(Cl)cc3)c(C#N)c2N)cc1`, the growth inhibition was -4%.
Compound `CC(=O)[O][Bi]([c]1ccccc1)[c]1ccccc1` has a growth inhibition of 2%.
With `CC1=C(SCCO)C(=O)c2ccccc2C1=O` the growth inhibition was -4%.
`C/C(=N\O)C1CC2C=C(C#N)C1N(Cc1ccccc1)C2` (stereo not given) showed a growth inhibition of 0%.
`CC(Br)C(=O)c1ccc2cc(Br)c3ccccc3c2c1` (stereo not given) gave a growth inhibition of 0%.
`Nc1nc(-c2cccnc2)cc(-c2cc(-c3cccnc3)nc(N)n2)n1` gave a growth inhibition of 0%.
In the case of `CC(C)=CC(=O)O[C@@H]1CC(C)(C)CC2C3=CCC4[C@]56CC[C@](O)(OC5)C(C)(C)C6CC[C@@]4(C)C3(C)CC[C@]21C(=O)O` (stereo not given in full), the growth inhibition is reported as -23%.
`CCC(C)COC(=O)c1ccc(N=Cc2ccc(C=Nc3ccc(C(=O)OCC(C)CC)cc3)cc2)cc1` (stereo not given) gave a growth inhibition of -1%.
Compound `Oc1cccc2c(Cl)ccnc12` has a growth inhibition of 47%.
In the case of `O=C(O)c1cccc(-c2c3ccc(=O)cc-3oc3cc(O)ccc23)c1`, the growth inhibition is reported as -10%.
With `CN(CCc1ccccn1)c1ccc2c(c1)Cc1ccccc1-2` the growth inhibition was 1%.
Compound `Cc1cc(S(=O)(=O)/N=C(/NN)NNc2cccc(C(F)(F)F)n2)c(S)cc1Cl` has a growth inhibition of 0%.
With `O=C1C2C(C(=O)N1c1ccc(OCc3ccccc3)cc1)C1c3ccccc3C2C2CCCCN21` (stereo not given) the growth inhibition was -6%.
`Nc1ccccc1CC(O)C(=O)O` (stereo not given) gave a growth inhibition of 2%.
`O=C(O)C1CCCCC1c1c2ccc(=O)c(O)c-2oc2c(O)c(O)ccc12` (stereo not given) showed a growth inhibition of -17%.
Compound `Cc1ccc2ccc(O)cc2c1` has a growth inhibition of -22%.
Compound `O=C1C(=O)c2ccccc2C=C1[N+](=O)[O-]` has a growth inhibition of 3%.
`COC(=O)c1ccc(NCC2=CC(=O)C=CC2=O)cc1O` showed a growth inhibition of -14%.
For `C(CCSC1=NCCN1)CSC1=NCCN1` (tested in a mixture with another compound), the growth inhibition was -3%.
Work on `N#Cc1c(N)[nH]c2ccc(Sc3ccccc3)cc12` yielded a growth inhibition of 1%.
`CCNc1nnc(CSc2nc(-c3ccccc3)c(-c3ccccc3)[nH]2)s1` showed a growth inhibition of -4%.
For `CC[C@@]1(O)C(=O)OCc2c1cc1n(c2=O)Cc2cc3c(N)cccc3nc2-1`, the growth inhibition was 22%.
